AmpC no deterg: qHTS Inhibitors of AmpC Beta-Lactamase (assay without detergent); AmpC nitrocefin hydrolysis, absorbance 480 nm, 0.0001% Triton; Potency, µM (series often up to 57.1 µM), for inactives: top-dose activity change, negative = inhibition, usual class: inhibitors; 0.52% of 330,000 active; AID 485341, 2010;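 also: potency is read from the fitted curve at half-maximal effect; plate controls were no compound for no effect and no enzyme for full effect; nearly all actives have a fitted effect of over 20% in size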
Target sequence (P00811 whole entry, looked up): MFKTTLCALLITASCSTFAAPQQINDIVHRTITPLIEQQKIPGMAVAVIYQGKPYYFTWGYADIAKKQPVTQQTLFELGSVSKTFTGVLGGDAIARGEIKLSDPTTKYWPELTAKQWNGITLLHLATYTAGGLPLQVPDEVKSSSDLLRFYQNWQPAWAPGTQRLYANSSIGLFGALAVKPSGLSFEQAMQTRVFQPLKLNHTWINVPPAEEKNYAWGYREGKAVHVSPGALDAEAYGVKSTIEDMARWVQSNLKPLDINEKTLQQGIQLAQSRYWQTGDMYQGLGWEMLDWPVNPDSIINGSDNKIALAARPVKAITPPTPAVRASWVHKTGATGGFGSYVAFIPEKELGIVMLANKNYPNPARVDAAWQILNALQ
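20 mM phosphate pH 7.0 + 0.01% (detergent screen) or 0.0001% Triton X-100; 5.3 nM AmpC reagent; cpd preinc 15 min RT; nitrocefin (800 uM stock) to start; A480 q20 s × 4 min; Activity was normalised to no-enzyme and no-compound control wells.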
HCV inhibitor: qHTS Assay for Inhibitors of Hepatitis C Virus (HCV) | Huh7.5.1 HCVcc-Cre infection, luciferase reporter, 44 h | Potency, µM (titrated, usually from 41.8 µM), for the others: top-dose activity change, negative = inhibition, actives largely listed as inhibitors | 3.4% of 340,000 active | AID 651820, 2012; also: potency is read from the fitted curve at half-maximal effect
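1,000 cells/well; 4 h culture; + compound; + HCVcc-Cre (~0.5 moi); 44 h; luciferase substrate, RT 15 min; read 15 sec.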
FMDV antiviral: High Throughput Screening for Foot and Mouth Disease Virus Antivirals; FMDV antiviral cell-based qHTS; Potency, µM (top dose mostly 57.9 µM), for the others: top-dose activity change, negative = inhibition, most hits filed as inhibitors; 1.2% of 410,000 active; AID 1159524, 2015; calls by dose curve; tested in HEK293T cells; also: read-out not given here; potency is read from the fitted curve at half-maximal effect; nearly all actives have a fitted effect of over 45% in size
HCMV inh: qHTS Assay for inhibitors of the human cytomegalovirus (HCMV) | 4.5% of 410,000 active | activity change, negative = inhibition, % at 57.5 µM | HFF cells, HCMV-luciferase reporter, 72 h; stronger effect = lower value; in the data active = activity change below about -60%; inconclusive = no clear call, values can overlap the other calls; inactive = above about -39%
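Screen run at 2 compound doses on HFFs infected with reporter HCMV, MOI 1 PFU/cell. Luciferase activity from cell lysates at 72 h post infection gave inhibition relative to buffer-only and Salinomycin wells.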
AmpC inh detg: qHTS Inhibitors of AmpC Beta-Lactamase (assay with detergent). P00811. AmpC hydrolysis of nitrocefin, absorbance 480 nm, 0.01% Triton. Potency, µM (series often up to 114 µM), inactives show at the top dose activity change, negative = inhibition, most hits filed as inhibitors. 0.041% of 370,000 active. AID 485294, 2010;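 also: potency is read from the fitted curve at half-maximal effect; 0% = no-compound wells and -100% = no-enzyme wells; nearly all actives have a fitted effect of over 25% in size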
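20 mM phosphate pH 7.0 + 0.01% (detergent screen) or 0.0001% Triton X-100; 5.3 nM AmpC reagent; cpd preinc 15 min RT; nitrocefin (800 uM stock) to start; A480 q20 s × 4 min; Activity was normalised to no-enzyme and no-compound control wells.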
* = called active by the depositor; ? = inconclusive; · = not tested or not shown; + = active, no number; ! = a repeat was not active. This is a sample that favours compounds with a hit; in the whole collection about 7.3% have one here. Unless noted, calls follow the shape of the dose curve; as a rule, active = well fitted curve in the direction sought with a large enough effect; inconclusive = small, poorly fitted or top-dose-only effect, or another doubt; inactive = no such curve, though single readings can be large; an effect the other way counts as inactive or inconclusive. Unless noted, % is scaled to controls: 0 for no effect and ±100 for the full control effect.

SMILES | AmpC no deterg | HCV inhibitor | FMDV antiviral | HCMV inh | AmpC inh detg
Nc1ncnc(NCc2ccc(F)cc2)c1[N+](=O)[O-] | -15% | 5% | -8% | -72* | 1%
CCC(=O)Nc1ccc(Cl)c(NC(=O)c2ccccc2OC)c1 | -14% | -7% | 3% | -62* | -13%
COc1ccc(C(=O)/C=C/c2ccc(O)cc2)c(O)c1C/C=C(\C)CCC=C(C)C | -42% | ? | ? | -105* | ·
CC(C)C1N(C(=O)N(C)C)CCN1S(=O)(=O)c1ccccc1 (stereo not given) | -1% | -6% | 7% | 13 | 1%
CCc1cccc(NC(=O)CCCn2nc(CC)n3c(cc4occc43)c2=O)c1 | 12% | ? | -9% | -24 | 4%
O=C(OCc1ccccc1)N1CCC2CC1c1c(-c3ccc(C(F)(F)F)cc3)cccc12 (stereo not given) | · | 4% | -21% | -19 | ·
Cc1ccc2nsnc2c1S(=O)(=O)N1CCN(Cc2ccc3c(c2)OCO3)CC1 | -1% | 22µM*! | · | -29 | 1%
COc1cnc(-c2ccccn2)nc1Oc1ccccc1 | -7% | -4% | -13% | -31 | 5%
CCC(=O)Nc1nc2ccccc2n1Cc1ccccc1Cl | -1% | ? | -20% | ? | 0%
C/C(=N\NC(=O)c1ccccn1)c1ccc(Cl)cc1 | -17% | -10% | 23% | -17 | 1%
CCNC(=O)C1CCCN(c2nn3cc(-c4ccc(C)cc4)nc3s2)C1 (stereo not given) | · | · | 20µM* | ? | 5%
CN(Cc1ccccc1)C(=O)Cn1c(=O)oc2cc(S(=O)(=O)NCc3ccccc3)ccc21 | -15% | 14µM* | 0% | -71* | 1%
COc1ccccc1S(=O)(=O)Cc1ccc(C(=O)NCc2ccccc2)o1 | -12% | 0% | 27% | -5 | ?
COC(=O)Cc1nnn2c1[C@H](C)[C@H](c1ccccc1Br)OC[C@@H]2c1ccccc1 | · | · | · | -21 | ·
CCc1nn(CCCC(=O)NCc2ccccc2Br)c(=O)c2cc3occc3n12 | -3% | 38% | -13% | -68*! | 16%
COc1cccc(C(=O)N2CCC[C@H]2C(=O)N2CCC[C@H]2C(=O)N[C@H](C)c2ccccc2)c1 | · | · | -15% | -15 | ·
C/C(CCC12CC3CC(CC(C3)C1)C2)=N\NC(N)=S | -37% | 11µM* | 0% | -37 | -14%
CCO[C@@H]1OC(C(=O)NCc2nc3ccccc3[nH]2)=C[C@H](C2CC2)[C@H]1CCCO | 46% | ? | -17% | 0 | -10%
CSCC(C)N1CCC(n2nccc2NC(=O)CCc2ccccc2)CC1 (stereo not given) | -31% | 9% | 13% | 16 | -9%
CC12CC[C@H]3[C@@H](CCC4(O)C[C@H](O)CCC34/C=N/NC(=O)c3ccc(O)cc3)C1(O)CCC2C1=CC(=O)OC1 (stereo not given in full) | -1% | 0% | -21% | -22 | 0%
O=C(COC(=O)/C=C/c1cccs1)Nc1nc(-c2cccc(Br)c2)cs1 | 6.3µM* | ? | 4% | -25 | -2%
CCn1nc(C)c(/C=N/NC(=O)c2ccc3c(c2)c(C)c(C)n3Cc2ccccc2)c1C | 91% | 10µM* | ? | -35 | ?
O=C(NCCc1ccccc1)c1ccccc1NC(=O)C1CC=CCC1C(=O)O (stereo not given) | -25% | 27% | 35% | 51 | ?
CC1CCCC(C)N1C(=O)CSc1nnc(-c2ccco2)n1C (stereo not given) | -5% | 26% | -14% | -3 | 6%
CCOc1cccc(/C=N/NC(=O)c2ccc3c(c2)OCCO3)c1O | -33% | ? | 10% | + | 1%
Cc1ccc2nc(-c3ccc(O)cc3)c(Nc3ccc4c(c3)OCCO4)n2c1 | -28% | -26% | 29% | 60 | ?
CC(=O)Nc1cc(C(F)(F)F)ccc1OCCOc1ccccc1 | · | 10µM* | -28% | 16 | ·
COc1cc(C(=O)Nc2nnc(S(=O)(=O)N(C)c3ccccc3)s2)cc(OC)c1OC | · | · | -2% | 34 | 8%

Screening data as filed in PubChem.
